Assay outcomes: PubChem, National Center for Advancing Translational Sciences (NCATS)
In the library only some 7.3% were active in any assay of this set; here they are far more common.
FLuc modulator = qHTS profiling assay for firefly luciferase inhibitor/activator using purifed enzyme and Km concentrations of substrates (counterscreen for miR-21 project) | Potency, µM (doses to about 57.5 µM), without a hit: at the top dose activity change, negative = inhibition, usual class: inhibitors | purified FLuc, Km substrates, luminescence inhibition | hit rate 6.9% among 360,000;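 note: plate controls were vehicle for no effect and reference inhibitor for full effect; nearly all actives have a fitted effect of over 55% in size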
Target sequence (P08659 whole entry, looked up): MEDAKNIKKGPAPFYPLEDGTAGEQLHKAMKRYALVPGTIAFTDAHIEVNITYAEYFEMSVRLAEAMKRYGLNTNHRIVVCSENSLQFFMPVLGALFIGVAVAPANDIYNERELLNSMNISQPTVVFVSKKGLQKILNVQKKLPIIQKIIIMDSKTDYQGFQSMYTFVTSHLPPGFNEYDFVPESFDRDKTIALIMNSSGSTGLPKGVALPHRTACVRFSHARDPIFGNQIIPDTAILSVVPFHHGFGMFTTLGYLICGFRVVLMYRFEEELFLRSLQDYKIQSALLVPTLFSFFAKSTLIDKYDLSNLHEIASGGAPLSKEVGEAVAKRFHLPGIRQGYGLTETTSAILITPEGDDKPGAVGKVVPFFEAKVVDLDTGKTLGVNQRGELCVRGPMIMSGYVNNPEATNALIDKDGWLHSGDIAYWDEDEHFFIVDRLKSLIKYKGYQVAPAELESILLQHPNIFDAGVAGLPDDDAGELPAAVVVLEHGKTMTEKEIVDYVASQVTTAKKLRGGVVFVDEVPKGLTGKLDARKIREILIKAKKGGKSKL
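Purified P. pyralis luciferase (10nM final) with 10uM D-luciferin and 10uM ATP (Km levels) in 50mM Tris acetate pH 7.5, 10mM Mg acetate, 0.01% Tween-20, 0.05% BSA; qHTS 6-point titration, ~60 µM downward; luminescence read.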
Luc counter = Counterscreen for Luciferase (Kinase-Glo TM) Inhibition | Luciferin 4-monooxygenase (Photuris pensylvanica), Q27757 | Kinase-Glo luciferase, ATP luminescence, 8 min | Potency, µM (titrated, usually from 38.3 µM), for the others: at the highest dose activity change, negative = inhibition, usual class: inhibitors | hit rate 0.28% among 200,000; note: % is set by controls: 0 for no effect and ±100 for the full control effect; nearly all actives have a fitted effect of over 60% in size
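Luminescence was the read-out, taken after 8-minute incubation at ambient temperature. Luciferase turned over luciferin with 10 uM ATP in imidazole pH 7.2 buffer containing KCl, MgCl2, Tween 20 and BSA.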
Rab9 promoter act = qHTS Assay for Rab9 Promoter Activators; Huh7 Rab9 promoter-luciferase reporter, luminescence, 24 h; Potency, µM (top dose mostly 9.22 µM), inactives show top-dose activation, negative = inhibition, most hits filed as activators; hit rate 2.8% among 320,000; AID 485297, 2010; note: % of control where 0% means no effect; nearly all actives have a fitted effect of over 60% in size
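Promoter activation is measured as luciferase luminescence in Huh7 cells stably transfected with a Rab9 promoter–luciferase construct, following 24 h compound exposure at 37 °C and 10 min reagent incubation at ambient temperature.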
NPC1 promoter act = qHTS Assay for NPC1 Promoter Activators; Huh7 NPC1 promoter luciferase reporter, 24 h; Potency, µM (titrated, usually from 9.22 µM), inactives show top-dose activation, actives largely listed as activators; hit rate 2.4% among 320,000; note: % of control where 0% means no effect; nearly all actives have a fitted effect of over 60% in size
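Compounds in DMSO were transferred onto Huh7 NPC1-luciferase reporter cells pre-incubated 2 h; after 24 h at 37 °C, Amplite reagent was dispensed and luminescence recorded 10 min later.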
SMN2 splice up = qHTS Assay for Enhancers of SMN2 Splice Variant Expression. hit rate 2.8% among 210,000. AID 1458, 2008. HEK293 SMN2-luciferase splicing reporter, luminescence, 30-36 h. Potency, µM (series often up to 46.1 µM), for inactives: top-dose activity change, positive = activation, most hits filed as activators; note: % of control where 0% means no effect; nearly all actives have a fitted effect of over 55% in size
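qHTS luciferase splicing reporter: luminescence rises when SMN2 exon 7 is included in transfected HEK293 cells. Compound exposure lasted 30-36 h at 37C, with 4.5 mM final sodium butyrate as control, followed by a ONE-Glo read.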
* = called active by the depositor; [ ] = another dose, or the depositor's remark. Calls come from the whole dose curve; as a rule, active = well fitted curve in the direction sought with a large enough effect; inconclusive = small, poorly fitted or top-dose-only effect, or another doubt; inactive = no such curve, though single readings can be large; an effect the other way counts as inactive or inconclusive. Potency is the fitted concentration of half-maximal effect.

For C/C(=N/NC(=O)c1ccoc1C)C12CC3CC(CC(C3)C1)C2 the results were FLuc modulator inconclusive, Luc counter 1.7%, Rab9 promoter act 4.2%, NPC1 promoter act 1.3% and SMN2 splice up -3.2%.
Screening Cn1c(=O)n(C)c2cc(NC(=O)c3ccccc3NS(C)(=O)=O)ccc21 returned FLuc modulator 26.9µM*, Rab9 promoter act 6.0% and NPC1 promoter act 6.3%.
Screening Cc1ccc(O)c(NC(=O)c2cc(-c3cccs3)on2)c1 returned FLuc modulator 2.13µM*, Rab9 promoter act -0.9% and NPC1 promoter act 18.2%.
`COc1ccc(S(=O)(=O)N(CCO)c2ccccc2CN(C)C/C=C/c2ccc(Cl)cc2)cc1` gave SMN2 splice up -67.0%.
Screening CC(C)c1ccc2oc(-c3ccc(Cl)c(NC(=O)Cc4ccccc4)c3)nc2c1 returned FLuc modulator 4.26µM* and SMN2 splice up 12.0%.
Screening CC(/C=C/c1ccccc1)=N\Nc1ccccc1[N+](=O)[O-] returned FLuc modulator 7.57µM*, Luc counter -7.9%, Rab9 promoter act inconclusive, NPC1 promoter act 3.98µM* and SMN2 splice up 19.0%.
CC(=O)Nc1nnc(SCC(=O)N2C(C)CCCC2C)s1 (stereo not given) was read as FLuc modulator 0.0%, Rab9 promoter act -2.8% and NPC1 promoter act -2.4%.
`CCN(CC)c1ccc(NC(=O)c2ccc3c(c2)OCO3)cc1` gave FLuc modulator 6.75µM*, Rab9 promoter act 2.24µM* and NPC1 promoter act inconclusive.
For O=C(O)Cc1cccnc1 the results were Luc counter -4.1%[7.66 µM] and SMN2 splice up 0.2%[9.22 µM].
For Cc1ccc(-c2noc(CCCC(=O)NCc3ccco3)n2)cc1 the results were FLuc modulator -15.4% and SMN2 splice up -4.0%.
COc1ccc(N=Cc2ccc[nH]2)cc1 was read as FLuc modulator 9.53µM*, Luc counter -4.6%, Rab9 promoter act -3.5%, NPC1 promoter act 1.7% and SMN2 splice up 6.0%.
For Cc1cc(NC(=O)c2coc(=O)c(Br)c2)ccc1C(C)C the results were FLuc modulator 5.36µM*, Rab9 promoter act inconclusive and NPC1 promoter act 18.5%.
O=C(O)[C@@H]1[C@@H](C(=O)O)[C@@]23CCCC2=C2CC[C@@]3(C(=O)O)[C@@]3(C(=O)O)C[C@@]213 was read as Luc counter -4.5%[7.66 µM] and SMN2 splice up -7.1%[9.22 µM].
Screening Cc1ccc(C(=O)NNC(=O)CCC(=O)Nc2cc(C)on2)cc1 returned FLuc modulator -12.2%, Luc counter -2.5%, Rab9 promoter act 0.7%, NPC1 promoter act -1.2% and SMN2 splice up 10.9%.
Screening O=C(CCCC(=O)OCC(=O)c1ccc(Cl)cc1)NC1CCCCC1 returned FLuc modulator 12µM*, Rab9 promoter act 4.0% and NPC1 promoter act 3.0%.
For CCc1nnc(NC(=O)c2cccc(C(=O)Nc3nnc(CC)s3)n2)s1 the results were FLuc modulator 19µM*, Luc counter 2.1%, Rab9 promoter act -41.9%, NPC1 promoter act -32.1% and SMN2 splice up -94.7%.
For C/C(=N\NC(=O)c1cccc([N+](=O)[O-])c1)c1ccco1 the results were FLuc modulator -12.2%, Rab9 promoter act 1.1% and NPC1 promoter act 1.8%.
Screening O=C(CSc1nnc(-c2ccccc2O)o1)N1CCCCC1 returned FLuc modulator 10.7µM*, Rab9 promoter act 25.6% and NPC1 promoter act 23.9%.
Screening COc1ccc(S(=O)(=O)Nc2cc3c(cc2N2CCOCC2)n(C)c(=O)n3C)cc1 returned FLuc modulator 6.5% and SMN2 splice up 7.6%.
COC(=O)c1ccc2nc(NC(=O)C(C)C)sc2c1 was read as FLuc modulator 8.49µM*, Luc counter 1.3%, Rab9 promoter act 1.12µM*, NPC1 promoter act 2µM* and SMN2 splice up 5.62µM*.
Screening COC(=O)CCC(=O)OC1(C)C(=O)C=C2C=C(CCCNC(=O)OC(C)(C)C)OC=C2C1=O (stereo not given) returned Luc counter -0.4% and SMN2 splice up 4.5%.
`COc1ccccc1/C=C/C(=O)N1CCOCC1` gave FLuc modulator 2.6%, Luc counter -3.4%, Rab9 promoter act -0.1%, NPC1 promoter act -0.3% and SMN2 splice up -15.6%.
Screening COc1ccccc1/C=C/C(=O)c1ccccc1 returned FLuc modulator 1.9µM*, Rab9 promoter act inconclusive and NPC1 promoter act inconclusive.
`Cc1ccc(-c2cn3c4c(=O)n(C)c(=O)n(C)c4nc3n2-c2cccc(Cl)c2)cc1` gave FLuc modulator 2.1%.
COc1ccc2c(c1)OC/C(=C\c1ccc(OC)c(O)c1)C2=O was read as Luc counter -7.1% and SMN2 splice up -25.9%.
O=C(CCCN1C(=O)/C(=C/c2ccc(F)cc2)SC1=S)NCCCn1ccnc1 was read as FLuc modulator inconclusive, Rab9 promoter act -2.6% and NPC1 promoter act -3.4%.
Screening c1cc(CSSCc2ccncc2)ccn1 returned Luc counter -1.4%[7.66 µM] and SMN2 splice up -0.8%[9.22 µM].
For O=C(NN=C1CCCC1)c1sc2ccccc2c1Cl the results were FLuc modulator inconclusive, Luc counter 1.5%, Rab9 promoter act 3.7%, NPC1 promoter act 0.5% and SMN2 splice up -13.7%.
Cc1nc(SCC(=O)Nc2nsc(-c3ccc(C(C)(C)C)cc3)n2)c2c3c(sc2n1)CCCC3 was read as FLuc modulator 2.8% and SMN2 splice up -3.9%.
O=C(NCc1ccc(F)cc1)C1CCN(c2ncnc3c2nc2n3CCCCC2)CC1 was read as FLuc modulator -1.4%.
`Nc1sc(-c2ccccc2)cc1C(=O)O` gave FLuc modulator -19.6%, Luc counter 6.3%, Rab9 promoter act 9.2%, NPC1 promoter act 13.6% and SMN2 splice up -3.3%.
Cc1cccc(-n2c(C)cc(C=C3C(=O)c4ccccc4C3=O)c2C)c1 was read as FLuc modulator 0.849µM*, Luc counter -12.1%, Rab9 promoter act inconclusive, NPC1 promoter act inconclusive and SMN2 splice up -20.6%.
O=C(c1cccs1)N1CCc2ccccc21 was read as FLuc modulator 26.9µM*, Luc counter -14.6%, Rab9 promoter act inconclusive, NPC1 promoter act inconclusive and SMN2 splice up 14.1µM*.
COc1ccc(C(=O)Oc2cccnc2)cc1 was read as FLuc modulator -17.1%, Luc counter -6.1%, Rab9 promoter act 6.7%, NPC1 promoter act -4.4% and SMN2 splice up 0.6%.
`Cc1ccc(C)c(N2CCN(C(=O)C(CC(C)C)NS(=O)(=O)c3ccc4nc(C)sc4c3)CC2)c1` (stereo not given) gave FLuc modulator -1.6% and SMN2 splice up 7.0%.
